Test results published in the supplement of paper PMC10849652.
Targets with a hit are over-represented here; the source holds about 7,900 in all. About 0.6% of all pairs of compound and target were hits. Values without a mark were called inactive.

Compound: CC1=NC(=CC=C1)C2=C(N=C(N2)C(C)(C)C)C3=CC4=NC=CN=C4C=C3
Assay: log2 fold change, soluble protein after heating vs DMSO (PISA); higher = thermal stabilisation; K562 cells, 10 uM, 30 min; active = over 0.2 and 3.5 SD of the protein, either way, in both replicates (recomputed)
Method in brief: (§1)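 Quantification of soluble protein used TMTpro 16plex LC-MS/MS, with channel sums equalised. Samples were the supernatant after 21,000xg for 90 min of pooled aliquots from K562 cells (2×10^6 cells/mL) treated with 10 μM compound for 30 min, heated for 3 min over 48°C-58°C, and extracted in PBS with 0.5% NP-40 at 4°C. Values, from duplicates, describe thermal stability against control samples on a log2 fold-change scale.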

UniProt Q14517, sequence (Q14517 whole entry, looked up): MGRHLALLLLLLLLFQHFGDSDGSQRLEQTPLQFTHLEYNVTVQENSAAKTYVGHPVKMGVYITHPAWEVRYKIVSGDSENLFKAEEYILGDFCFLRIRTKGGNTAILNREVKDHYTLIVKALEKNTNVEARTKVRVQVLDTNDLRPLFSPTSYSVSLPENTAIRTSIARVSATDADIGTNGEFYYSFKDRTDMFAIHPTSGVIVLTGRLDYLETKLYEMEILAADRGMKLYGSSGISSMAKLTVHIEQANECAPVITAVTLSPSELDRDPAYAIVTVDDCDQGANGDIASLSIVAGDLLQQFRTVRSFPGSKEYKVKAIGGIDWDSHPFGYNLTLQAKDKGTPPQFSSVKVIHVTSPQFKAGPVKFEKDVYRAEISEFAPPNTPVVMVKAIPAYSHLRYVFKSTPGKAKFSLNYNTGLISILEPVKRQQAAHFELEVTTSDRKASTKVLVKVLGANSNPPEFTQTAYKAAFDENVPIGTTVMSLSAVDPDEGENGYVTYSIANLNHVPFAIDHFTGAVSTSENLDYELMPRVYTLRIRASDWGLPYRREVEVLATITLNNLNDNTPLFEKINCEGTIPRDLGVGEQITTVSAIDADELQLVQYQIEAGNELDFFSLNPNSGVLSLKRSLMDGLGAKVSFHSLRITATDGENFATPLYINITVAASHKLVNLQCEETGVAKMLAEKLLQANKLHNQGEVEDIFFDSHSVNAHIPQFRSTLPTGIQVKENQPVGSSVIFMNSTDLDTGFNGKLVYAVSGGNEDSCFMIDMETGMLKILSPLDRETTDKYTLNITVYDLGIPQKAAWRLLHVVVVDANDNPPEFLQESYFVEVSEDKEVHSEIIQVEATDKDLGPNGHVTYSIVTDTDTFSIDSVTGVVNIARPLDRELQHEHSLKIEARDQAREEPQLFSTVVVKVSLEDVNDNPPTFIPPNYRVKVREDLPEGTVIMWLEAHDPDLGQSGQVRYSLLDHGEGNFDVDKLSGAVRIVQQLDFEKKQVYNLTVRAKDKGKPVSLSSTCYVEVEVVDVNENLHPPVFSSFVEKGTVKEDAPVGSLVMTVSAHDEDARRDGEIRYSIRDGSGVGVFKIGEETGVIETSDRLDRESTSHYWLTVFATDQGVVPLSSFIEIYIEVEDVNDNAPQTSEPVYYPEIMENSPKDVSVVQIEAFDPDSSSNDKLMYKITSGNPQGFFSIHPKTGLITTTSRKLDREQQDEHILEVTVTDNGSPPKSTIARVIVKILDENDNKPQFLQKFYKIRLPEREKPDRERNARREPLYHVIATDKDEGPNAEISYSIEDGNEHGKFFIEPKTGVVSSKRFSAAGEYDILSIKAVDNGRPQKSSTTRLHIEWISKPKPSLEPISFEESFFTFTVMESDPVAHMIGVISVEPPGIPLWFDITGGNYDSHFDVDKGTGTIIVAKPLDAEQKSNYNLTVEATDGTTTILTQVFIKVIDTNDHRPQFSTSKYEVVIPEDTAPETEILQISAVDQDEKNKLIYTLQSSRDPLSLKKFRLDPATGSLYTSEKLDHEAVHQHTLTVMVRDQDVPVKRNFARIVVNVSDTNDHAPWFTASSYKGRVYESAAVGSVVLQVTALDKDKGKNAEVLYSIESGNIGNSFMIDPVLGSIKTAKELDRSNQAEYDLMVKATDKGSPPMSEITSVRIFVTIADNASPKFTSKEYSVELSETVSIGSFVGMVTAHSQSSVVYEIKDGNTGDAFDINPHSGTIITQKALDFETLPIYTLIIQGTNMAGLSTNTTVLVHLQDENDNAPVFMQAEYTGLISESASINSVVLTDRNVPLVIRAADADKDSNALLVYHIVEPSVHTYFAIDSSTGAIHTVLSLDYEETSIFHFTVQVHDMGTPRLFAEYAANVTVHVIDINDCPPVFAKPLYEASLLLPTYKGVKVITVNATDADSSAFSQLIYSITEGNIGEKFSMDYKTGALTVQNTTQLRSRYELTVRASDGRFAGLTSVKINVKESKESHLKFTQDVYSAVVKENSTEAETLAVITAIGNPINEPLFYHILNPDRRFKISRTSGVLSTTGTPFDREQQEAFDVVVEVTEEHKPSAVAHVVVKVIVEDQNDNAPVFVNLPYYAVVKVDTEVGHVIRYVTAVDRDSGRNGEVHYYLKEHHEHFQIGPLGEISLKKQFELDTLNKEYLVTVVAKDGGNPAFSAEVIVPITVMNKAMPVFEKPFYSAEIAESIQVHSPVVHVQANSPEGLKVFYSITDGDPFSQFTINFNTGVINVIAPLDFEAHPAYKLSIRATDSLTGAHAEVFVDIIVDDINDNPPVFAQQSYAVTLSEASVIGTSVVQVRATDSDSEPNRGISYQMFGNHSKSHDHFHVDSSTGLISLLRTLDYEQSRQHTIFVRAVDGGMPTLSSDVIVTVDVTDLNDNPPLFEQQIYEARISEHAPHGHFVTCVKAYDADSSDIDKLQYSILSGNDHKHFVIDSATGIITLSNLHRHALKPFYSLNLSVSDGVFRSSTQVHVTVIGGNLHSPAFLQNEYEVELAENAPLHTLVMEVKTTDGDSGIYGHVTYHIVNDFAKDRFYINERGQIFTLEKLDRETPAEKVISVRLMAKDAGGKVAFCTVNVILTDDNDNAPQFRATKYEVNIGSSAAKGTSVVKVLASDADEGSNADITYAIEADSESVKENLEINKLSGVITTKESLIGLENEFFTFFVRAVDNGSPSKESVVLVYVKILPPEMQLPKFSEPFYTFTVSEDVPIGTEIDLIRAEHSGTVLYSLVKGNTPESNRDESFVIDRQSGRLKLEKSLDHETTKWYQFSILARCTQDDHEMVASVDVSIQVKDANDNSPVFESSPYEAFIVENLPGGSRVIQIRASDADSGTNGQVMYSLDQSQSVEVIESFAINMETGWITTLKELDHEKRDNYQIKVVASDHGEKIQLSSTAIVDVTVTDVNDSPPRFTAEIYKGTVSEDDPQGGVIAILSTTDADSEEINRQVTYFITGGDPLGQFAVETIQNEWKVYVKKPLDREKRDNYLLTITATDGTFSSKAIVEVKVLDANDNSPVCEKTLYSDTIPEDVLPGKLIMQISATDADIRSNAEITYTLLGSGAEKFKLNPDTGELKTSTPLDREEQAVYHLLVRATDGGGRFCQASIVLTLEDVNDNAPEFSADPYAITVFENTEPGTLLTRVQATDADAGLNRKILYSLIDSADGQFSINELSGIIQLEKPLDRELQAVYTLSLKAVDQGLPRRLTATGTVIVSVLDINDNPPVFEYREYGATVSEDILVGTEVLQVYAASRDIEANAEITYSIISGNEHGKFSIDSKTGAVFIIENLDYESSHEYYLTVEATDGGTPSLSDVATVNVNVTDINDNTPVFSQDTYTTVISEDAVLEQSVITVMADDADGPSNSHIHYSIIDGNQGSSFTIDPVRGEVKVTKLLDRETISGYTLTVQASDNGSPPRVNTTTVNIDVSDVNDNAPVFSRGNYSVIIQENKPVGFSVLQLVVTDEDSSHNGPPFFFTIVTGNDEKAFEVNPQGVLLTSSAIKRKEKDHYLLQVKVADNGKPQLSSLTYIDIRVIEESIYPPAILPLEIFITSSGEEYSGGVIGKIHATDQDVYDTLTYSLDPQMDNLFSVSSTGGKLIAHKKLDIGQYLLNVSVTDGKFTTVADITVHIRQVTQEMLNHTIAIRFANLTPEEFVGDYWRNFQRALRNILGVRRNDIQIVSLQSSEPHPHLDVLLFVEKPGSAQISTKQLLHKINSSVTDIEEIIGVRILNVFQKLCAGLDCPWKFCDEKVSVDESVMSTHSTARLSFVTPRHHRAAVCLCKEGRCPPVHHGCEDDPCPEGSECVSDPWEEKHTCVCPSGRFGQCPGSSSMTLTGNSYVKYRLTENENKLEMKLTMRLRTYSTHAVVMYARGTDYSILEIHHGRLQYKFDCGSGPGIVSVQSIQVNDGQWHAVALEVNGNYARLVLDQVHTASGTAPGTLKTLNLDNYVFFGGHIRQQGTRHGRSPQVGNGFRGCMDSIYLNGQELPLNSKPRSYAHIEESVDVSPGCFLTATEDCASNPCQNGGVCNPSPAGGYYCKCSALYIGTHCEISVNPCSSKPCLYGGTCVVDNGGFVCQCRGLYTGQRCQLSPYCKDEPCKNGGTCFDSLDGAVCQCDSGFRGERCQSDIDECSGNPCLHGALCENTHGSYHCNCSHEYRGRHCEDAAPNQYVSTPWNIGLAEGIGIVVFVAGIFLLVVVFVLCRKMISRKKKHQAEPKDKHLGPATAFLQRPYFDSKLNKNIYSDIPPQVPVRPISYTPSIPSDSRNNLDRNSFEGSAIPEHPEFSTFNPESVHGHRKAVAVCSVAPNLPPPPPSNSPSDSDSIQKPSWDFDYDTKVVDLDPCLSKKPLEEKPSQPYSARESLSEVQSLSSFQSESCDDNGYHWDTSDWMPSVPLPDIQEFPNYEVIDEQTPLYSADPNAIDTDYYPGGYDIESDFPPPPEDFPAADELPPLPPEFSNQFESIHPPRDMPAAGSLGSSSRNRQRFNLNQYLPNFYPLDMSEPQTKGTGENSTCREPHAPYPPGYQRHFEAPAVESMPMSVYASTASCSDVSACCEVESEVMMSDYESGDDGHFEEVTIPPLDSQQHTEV
UniProt P55084, sequence (P55084 whole entry, looked up): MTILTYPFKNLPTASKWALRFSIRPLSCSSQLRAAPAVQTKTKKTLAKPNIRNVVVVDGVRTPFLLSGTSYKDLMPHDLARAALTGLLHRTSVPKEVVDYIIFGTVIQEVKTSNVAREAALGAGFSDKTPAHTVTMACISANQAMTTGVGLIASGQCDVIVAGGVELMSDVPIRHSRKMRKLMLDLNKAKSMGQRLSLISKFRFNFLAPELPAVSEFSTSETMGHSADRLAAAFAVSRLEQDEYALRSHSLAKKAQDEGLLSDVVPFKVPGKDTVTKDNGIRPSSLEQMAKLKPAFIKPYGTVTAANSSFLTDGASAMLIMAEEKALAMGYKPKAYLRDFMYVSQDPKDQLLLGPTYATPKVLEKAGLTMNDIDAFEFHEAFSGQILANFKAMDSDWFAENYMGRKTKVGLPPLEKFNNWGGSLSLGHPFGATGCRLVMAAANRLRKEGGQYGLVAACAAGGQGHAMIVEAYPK

| Target | log2 fold change |
| --- | --- |
| FAT1 (UniProt Q14517) | 0.053 |
| GAB2 (UniProt Q9UQC2) | 0.077 |
| GLCCI1 (UniProt Q86VQ1) | 0.028 |
| FANCI (UniProt Q9NVI1) | 0.046 |
| GALNT11 (UniProt Q8NCW6) | -0.041 |
| FDPS (UniProt P14324) | -0.077 |
| HDAC1 (UniProt Q13547) | 0.034 |
| HDAC2 (UniProt Q92769) | -0.006 |
| HDAC7 isoform 5 (UniProt Q8WUI4) | -0.002 |
| GEMIN2 (UniProt O14893) | -0.002 |
| HPCAL1 (UniProt P37235) | 0.032 |
| FCHO1 (UniProt O14526) | -0.016 |
| HIP1R (UniProt O75146) | -0.002 |
| HADHB (UniProt P55084) | -0.012 |
| GHDC (UniProt Q8N2G8) | -0.021 |
| FEN1 (UniProt P39748) | 0.057 |
| GOPC (UniProt Q9HD26) | -0.066 |
| FDFT1 (UniProt P37268) | -0.034 |

| Target | log2 fold change |
| --- | --- |
| GDE1 (UniProt Q9NZC3) | -0.059 |
| ICMT (UniProt O60725) | 0.072 |
| GAK (UniProt O14976) | -0.14 |
| GSTP1 (UniProt P09211) | 0.008 |
| FOXO3 (UniProt O43524) | 0.119 |
| FDXR isoform 7 (UniProt P22570) | 0.072 |
| HNRNPH2 (UniProt P55795) | 0.058 |
| GLIPR2 (UniProt Q9H4G4) | -0.032 |
| FIBP (UniProt O43427) | 0 |
| HNRNPC isoform 2 (UniProt P07910) | -0.045 |
| FBXO7 (UniProt Q9Y3I1) | -0.014 |
| GPS2 (UniProt Q13227) | -0.013 |
| GGA2 (UniProt Q9UJY4) | 0.06 |
| GMEB1 (UniProt Q9Y692) | 0.014 |
| FANCD2 isoform 1 (UniProt Q9BXW9) | -0.035 |
| GPX4 (UniProt P36969) | 0.06 |
| IFITM3 (UniProt Q01628) | -0.059 |

Compound: CCCCN(Cc1ccc(C(=O)NO)cc1)C(=O)Nc1ccccc1 [Nexturastat A]
Assay: as above
Method in brief: as §1

| Target | log2 fold change |
| --- | --- |
| FAT1 (UniProt Q14517) | 0.104 |
| GAB2 (UniProt Q9UQC2) | 0.075 |
| GLCCI1 (UniProt Q86VQ1) | 0 |
| FANCI (UniProt Q9NVI1) | -0.054 |
| GALNT11 (UniProt Q8NCW6) | -0.032 |
| FDPS (UniProt P14324) | 0.068 |
| HDAC1 (UniProt Q13547) | 1.45 (active) |
| HDAC2 (UniProt Q92769) | 0.856 (active) |
| HDAC7 isoform 5 (UniProt Q8WUI4) | 0.108 |
| GEMIN2 (UniProt O14893) | 0.243 |
| HPCAL1 (UniProt P37235) | -0.092 |
| FCHO1 (UniProt O14526) | 0.053 |
| HIP1R (UniProt O75146) | -0.047 |
| HADHB (UniProt P55084) | -0.085 |
| GHDC (UniProt Q8N2G8) | -0.113 |
| FEN1 (UniProt P39748) | -0.194 |
| GOPC (UniProt Q9HD26) | 0.131 |
| FDFT1 (UniProt P37268) | 0.01 |

| Target | log2 fold change |
| --- | --- |
| GDE1 (UniProt Q9NZC3) | 0.02 |
| ICMT (UniProt O60725) | -0.204 |
| GAK (UniProt O14976) | 0.452 |
| GSTP1 (UniProt P09211) | -0.108 |
| FOXO3 (UniProt O43524) | 0.024 |
| FDXR isoform 7 (UniProt P22570) | -0.07 |
| HNRNPH2 (UniProt P55795) | 0.044 |
| GLIPR2 (UniProt Q9H4G4) | 0.062 |
| FIBP (UniProt O43427) | -0.009 |
| HNRNPC isoform 2 (UniProt P07910) | 0.449 |
| FBXO7 (UniProt Q9Y3I1) | 0.047 |
| GPS2 (UniProt Q13227) | -0.316 (active) |
| GGA2 (UniProt Q9UJY4) | 0.582 (active) |
| GMEB1 (UniProt Q9Y692) | -0.041 |
| FANCD2 isoform 1 (UniProt Q9BXW9) | -0.09 |
| GPX4 (UniProt P36969) | -0.151 |
| IFITM3 (UniProt Q01628) | -0.425 (active) |

Compound: CCCS(=O)(=O)Nc1ccc(F)c(C(=O)c2c[nH]c3ncc(-c4ccc(Cl)cc4)cc23)c1F [vemurafenib]
Assay: as above
Method in brief: as §1

| Target | log2 fold change |
| --- | --- |
| FAT1 (UniProt Q14517) | -0.199 |
| GAB2 (UniProt Q9UQC2) | -0.071 |
| GLCCI1 (UniProt Q86VQ1) | -0.007 |
| FANCI (UniProt Q9NVI1) | 0.016 |
| GALNT11 (UniProt Q8NCW6) | 0.009 |
| FDPS (UniProt P14324) | 0.034 |
| HDAC1 (UniProt Q13547) | 0.051 |
| HDAC2 (UniProt Q92769) | -0.005 |
| HDAC7 isoform 5 (UniProt Q8WUI4) | 0 |
| GEMIN2 (UniProt O14893) | -0.028 |
| HPCAL1 (UniProt P37235) | -0.017 |
| FCHO1 (UniProt O14526) | 0.254 |
| HIP1R (UniProt O75146) | -0.026 |
| HADHB (UniProt P55084) | -0.047 |
| GHDC (UniProt Q8N2G8) | -0.041 |
| FEN1 (UniProt P39748) | 0.121 |
| GOPC (UniProt Q9HD26) | 0.094 |
| FDFT1 (UniProt P37268) | 0 |

| Target | log2 fold change |
| --- | --- |
| GDE1 (UniProt Q9NZC3) | -0.033 |
| ICMT (UniProt O60725) | 0 |
| GAK (UniProt O14976) | -0.06 |
| GSTP1 (UniProt P09211) | 0.022 |
| FOXO3 (UniProt O43524) | -0.023 |
| FDXR isoform 7 (UniProt P22570) | 0.02 |
| HNRNPH2 (UniProt P55795) | 0.048 |
| GLIPR2 (UniProt Q9H4G4) | 0.092 |
| FIBP (UniProt O43427) | 0.03 |
| HNRNPC isoform 2 (UniProt P07910) | -0.055 |
| FBXO7 (UniProt Q9Y3I1) | 0.017 |
| GPS2 (UniProt Q13227) | 0.019 |
| GGA2 (UniProt Q9UJY4) | 0.053 |
| GMEB1 (UniProt Q9Y692) | -0.048 |
| FANCD2 isoform 1 (UniProt Q9BXW9) | 0.033 |
| GPX4 (UniProt P36969) | -0.019 |
| IFITM3 (UniProt Q01628) | 0.177 |
